# Measurements taken from PubChem BioAssay (NCATS).
# Records with an inconclusive call do not appear. Calls of active or inactive are those of the source. Unless noted, calls follow the shape of the dose curve; as a rule, active = well fitted inhibition curve with a large enough effect; inconclusive = small, poorly fitted or top-dose-only effect; inactive = no such curve, though single readings can be large or run the other way.
# How the values were obtained:
# [1] = qHTS profiling of the MIPE4 collection as inhibitors of Plasmodium falciparum (3D7) proliferation (AID 743344; call rule not given here;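 also: scaled between DMSO vehicle wells and 0.29 µM artemisinin as full inhibition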); settings: P. falciparum 3D7 in erythrocytes, SYBR Green DNA fluorescence, 72 h; at 28.5 µM unless noted
# In short: (§1)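 Parasite DNA was quantified by SYBR Green I fluorescence (ex 485, em 535 nm) after overnight lysis in saponin/Triton buffer at room temperature. Cultures at 0.3% parasitemia and 2.5% hematocrit were first exposed to compound for 72 h at 37 C; signals were normalised to artemisinin (0.29 uM) and vehicle wells.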
# [2] = qHTS profiling of the MIPE4 collection as inhibitors of Plasmodium falciparum (DD2) proliferation (AID 743345; call rule not given here); settings: P. falciparum Dd2 in erythrocytes, SYBR Green DNA, 72 h; at 28.5 µM unless noted
# In short: as §1
# [3] = qHTS profiling of the MIPE4 collection as inhibitors of Plasmodium falciparum (DD2) proliferation (Rep 2) (AID 743346; call rule not given here); settings: P. falciparum Dd2 in erythrocytes, SYBR Green DNA, 72 h; at 28.5 µM unless noted
# In short: as §1
# [4] = qHTS profiling of the MIPE4 collection as inhibitors of Plasmodium falciparum (HB3) proliferation (AID 743347; call rule not given here;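 also: plate controls were DMSO vehicle wells for no effect and artemisinin wells for full effect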); settings: P. falciparum HB3 in erythrocytes, SYBR Green DNA, 72 h; at 28.5 µM unless noted
# In short: as §1
# [5] = High-throughput drug toxicity screening in the BPDCN cell line Gen2.2 (AID 1224824; call rule not given here;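 also: cells exposed to compounds for 48 h before reading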); settings: Gen2.2 BPDCN cells; at 45.8 µM (top of the series) unless noted
# In short: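 Gen2.2 cells, 500 per well in phenol red-free RPMI with 10% FBS, exposed to compounds 48 h at 37 C, 5% CO2; viability by CellTiter-Glo luminescence. Percent activity scaled to DMSO (100%) and 9.2 uM bortezomib final (0%).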
# [6] = High-throughput drug toxicity screening in the BPDCN cell line Cal-1 (AID 1224825; call rule not given here); settings: Cal-1 BPDCN cell viability, qHTS; at 45.8 µM (top of the series) unless noted
# In short: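 Viability of the BPDCN line Cal-1 is measured as ATP-based luminescence (CellTiter-Glo) following 48 h incubation with compounds. Percent activity uses DMSO-treated wells as 100% and 9.2 uM bortezomib as 0%.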
# [7] = qHTS assay for measurement of the activity of small molecule inhibitors on Zika virus induced Caspase-3 activity in human iPSC derived neural progenitor cells (hNPCs) (AID 1224857); settings: hNPCs ZIKV-induced caspase-3/7, Caspase-Glo luminescence, 6 h; series mostly up to 45.7 µM; also: % of control where 0% means no effect; nearly all actives have a fitted effect of over 65% in size
# In short: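 Zika virus (2 FFU/cell) infection of human iPSC-derived NPCs, 6 h, following 1 h compound preincubation. Read-out: Caspase-Glo 3/7 luminescence.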
# [8] = qHTS assay for measurement of the activity of small molecule inhibitors on Zika virus induced Caspase-3 activity in human astrocytoma cells (AID 1224859); settings: SNB-19 ZIKV-induced caspase-3/7, luminescence, 6 h; series mostly up to 45.7 µM;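 also: plate controls were ZIKV-infected untreated cells for no effect and uninfected cells for full effect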
# In short: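 Caspase activation in ZIKV-infected SNB-19 cells (2 FFU/cell, 6 h) measured by Caspase-Glo 3/7 luminescence after 30 min RT; compound pre-incubated 1 h; normalised to uninfected and infected controls.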
# [9] = qHTS Screen of the MIPE 4.0 Collection Against Ewings Sarcoma (RDES) (AID 1259252); settings: RD-ES Ewing sarcoma viability, CellTiter-Glo, 48 h; series mostly up to 45.8 µM; also: nearly all actives have a fitted effect of over 35% in size; also: potency is read from the fitted curve at half-maximal effect
# In short: (§2)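 Compound titrations go onto adherent log-phase cells 4 h after seeding, incubate 48 h at 37C, then CellTiter-Glo luminescence reports viability relative to DMSO and cell-free controls.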
# [10] = qHTS Screen of the MIPE 4.0 Collection Against Ewings Sarcoma (TC71) (AID 1259253); settings: TC71 Ewing sarcoma viability, CellTiter-Glo, 48 h; series mostly up to 45.8 µM; also: nearly all actives have a fitted effect of over 40% in size; also: potency is read from the fitted curve at half-maximal effect
# In short: as §2
# [11] = qHTS Screen of the MIPE 4.0 Collection Against Ewings Sarcoma (EW8) (AID 1259255); settings: EW8 Ewing sarcoma viability, CellTiter-Glo, 48 h; series mostly up to 45.8 µM; also: nearly all actives have a fitted effect of over 35% in size; also: potency is read from the fitted curve at half-maximal effect;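 as to viability: 100% = DMSO-treated cells and 0% = medium-only wells without cells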
# In short: as §2
# [12] = qHTS Screen of the MIPE 4.0 Collection Against Ewings Sarcoma (TC32) (AID 1259256); settings: TC32 Ewing sarcoma viability, CellTiter-Glo, 48 h; series mostly up to 45.8 µM; also: nearly all actives have a fitted effect of over 45% in size; also: potency is read from the fitted curve at half-maximal effect
# In short: as §2
Compound,"parasite growth, % of DMSO control [1]","parasite growth remaining, % of DMSO control (lower = more inhibition) [2]","parasite growth, % of control (lower = inhibition) [3]","growth, % of control [4]","cell viability, % of control (lower = more cytotoxic) [5]",viability (% of control) [6],Potency [7],Potency [8],Potency [9],Potency [10],Potency [11],Potency [12]
Cn1cnc2c(F)c(Nc3ccc(Br)cc3F)c(C(=O)NOCCO)cc21,86.6%,88%,76.8%,84.6%,4.85%,56.4%,inactive,inactive,inactive,inactive,inactive,inactive
CN1C(C(=O)Nc2ccccn2)=C(O)c2sc(Cl)cc2S1(=O)=O,64.4%,86.4%,50.9%,69.3%,59.6%,71.2%,inactive,inactive,3320 nM (active),3720 nM (active),20900 nM (active),5260 nM (active)
CC(=O)NCC(=O)N1[C@H]2CC[C@H]1c1cc(Nc3ncc(C(F)(F)F)c(NC4CCC4)n3)ccc12,8.18%,15.3%,12.7%,6.85%,2.71%,2.93%,inactive,inactive,5260 nM (active),935 nM (active),83.3 nM (active),209 nM (active)
CON=C(C(=O)N[C@@H]1C(=O)N2C(C(=O)O)=C(CSC(=O)c3ccco3)CS[C@H]12)c1csc(N)n1,88.2%,101%,71%,53.4%,7.56%,8.07%,inactive,inactive,inactive,inactive,inactive,inactive
C[C@H]1COc2c(N3CCN(C)CC3)c(F)cc3c(=O)c(C(=O)O)cn1c23,49.9%,69.9%,49.2%,60.4%,160%,100%,inactive,inactive,inactive,inactive,inactive,inactive
O=C1c2c(O)cccc2[C@@H]([C@@H]2O[C@H](CO)[C@@H](O)[C@H](O)[C@H]2O)c2cc(CO)cc(O)c21,96.2%,95.6%,80.5%,99.2%,185%,123%,inactive,inactive,inactive,inactive,inactive,inactive
Cc1cnc(Nc2ccc(CN3CCOCC3)cc2)nc1Nc1cccc(S(=O)(=O)NC(C)(C)C)c1,4.59%,8.36%,16.8%,4.53%,1.99%,3.36%,inactive,inactive,3320 nM (active),3320 nM (active),2640 nM (active),3320 nM (active)
CC[C@@]1([C@@H]2O[C@@H]([C@H]3O[C@@](O)(CO)[C@H](C)C[C@H]3C)C[C@H]2C)CC[C@H]([C@]2(C)CC[C@]3(C[C@H](O)[C@@H](C)[C@@H]([C@@H](C)[C@@H](OC)[C@H](C)C(=O)O)O3)O2)O1,5.35% [at 9.64 µM],5.25% [at 9.64 µM],9.17% [at 9.64 µM],3.89% [at 9.64 µM],27.8% [at 23.2 µM],65.7% [at 23.2 µM],inactive,inactive,257 nM (active),257 nM (active),162 nM (active),162 nM (active)
CN[C@@H]1C[C@H]2O[C@@](C)([C@H]1OC)n1c3ccccc3c3c4c(c5c6ccccc6n2c5c31)C(=O)N[C@H]4O,5.29%,6.48%,14.9%,3.74%,13%,4.51%,inactive,inactive,935 nM (active),209 nM (active),418 nM (active),187 nM (active)
Oc1cc(-c2nc(-c3ccccc3)[nH]c2-c2ccncc2)ccc1Cl,5.77%,9.67%,8.42%,3.61%,3.91%,5.51%,inactive,inactive,18700 nM (active),26400 nM (active),23500 nM (active),18700 nM (active)
CC(C)N1[N]C(=C2C=c3cc(O)ccc3=N2)c2c(N)ncnc21,9.52%,13.1%,10.7%,3.6%,2.36%,2.77%,inactive,inactive,1870 nM (active),372 nM (active),418 nM (active),209 nM (active)
CCN(CC)Cc1ccc2cc(COC(=O)Nc3ccc(C(=O)NO)cc3)ccc2c1,4.38%,6.93%,6.48%,7.88%,8.65%,4.07%,inactive,inactive,743 nM (active),662 nM (active),526 nM (active),662 nM (active)
CC[C@H]1OC(=O)[C@H](C)[C@@H](O[C@H]2C[C@@](C)(OC)[C@@H](O)[C@H](C)O2)[C@H](C)[C@@H](O[C@@H]2O[C@H](C)C[C@H](N(C)C)[C@@H]2O)[C@](C)(OC)C[C@@H](C)C(=O)[C@H](C)[C@@H](O)[C@]1(C)O,46.8%,44.2%,66.9%,51.5%,99.8%,108%,inactive,inactive,inactive,inactive,inactive,inactive
COc1ccc(C(C)=O)c(O)c1,86.4%,98.8%,131%,95.8%,146%,35.9%,inactive,inactive,inactive,inactive,inactive,inactive
Cn1cc(CNCC2CCN(c3ncc(C(=O)NO)cn3)CC2)c2ccccc21,4.76%,7.34%,8.03%,7.88%,12.7%,4.24%,inactive,inactive,33.2 nM (active),33.2 nM (active),33.2 nM (active),20.9 nM (active)
